Compounds with a hit are over-represented: about 7.7% of the library has one in this group of screens.
HCMV antiviral: inhibitors of human cytomegalovirus | HFF cells, HCMV-luciferase reporter, 72 h; active compounds read low | activity change, negative = inhibition, % at 57.5 µM | actives 4.5% (n = 410,000); in the data active = activity change below about -60%; inconclusive = no clear call, values can overlap the other calls; inactive = above about -39%
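Compounds were evaluated in HFFs infected with an HCMV luciferase reporter virus (MOI 1 PFU/cell). Luciferase in lysates collected 72 h post infection served as the replication measure.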
Giardia FBPA inh: Giardia lamblia aldolase inhibition. A8B2U2. purified Giardia FBPA. Potency, µM (series often up to 59.6 µM), inactives show at the top dose activity, negative = inhibition, hits mostly inhibitors. actives 0.71% (n = 290,000). AID 2451; also: potency is read from the fitted curve at half-maximal effect; nearly all actives have a fitted effect of over 55% in size
Target sequence (A8B2U2 whole entry, looked up): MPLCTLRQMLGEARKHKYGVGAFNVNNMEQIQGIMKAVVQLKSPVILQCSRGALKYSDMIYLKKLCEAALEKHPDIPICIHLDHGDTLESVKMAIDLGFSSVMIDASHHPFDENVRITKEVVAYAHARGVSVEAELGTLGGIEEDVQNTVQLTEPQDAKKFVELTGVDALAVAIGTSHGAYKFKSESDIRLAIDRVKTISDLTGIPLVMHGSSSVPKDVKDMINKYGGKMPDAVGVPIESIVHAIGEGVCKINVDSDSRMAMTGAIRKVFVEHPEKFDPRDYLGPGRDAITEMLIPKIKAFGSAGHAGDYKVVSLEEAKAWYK
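40 nM FBPA preincubated 10 min at RT with compound (up to 57.5 uM final), then substrate plus GAPDH/TPI/NAD/arsenate coupling and diaphorase/resazurin added. Fluorescence read after 20 min at RT, 525/598 nm.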
RE007 growth inh: less growth of the S. pombe RE007 Vpr strain. S. pombe RE007 Vpr strain, BacTiter-Glo ATP luminescence, 24 h. Potency, µM (doses to about 92.2 µM), without a hit: at the highest dose activity change, negative = less growth, usual class: inhibitors. actives 0.21% (n = 360,000); active = well fitted falling curve with a large enough effect; inconclusive = small, poorly fitted or top-dose-only effect; inactive = no such curve, though single readings can be large or run the other way; also: potency is read from the fitted curve at half-maximal effect; nearly all actives have a fitted effect of over 50% in size
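Fission yeast RE007 carrying one integrated HIV-1 vpr copy, seeded at OD 0.01 in PMG+AL medium with 23 nL pinned compound. Grown 24 h at 30 degrees; viability read by BacTiter-Glo luminescence after 5 min.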
Sm TGR inh: blocks Schistosoma mansoni thioredoxin glutathione reductase | purified TGR, DTNB reduction, TNB absorbance 405 nm | Potency, µM (doses to about 114 µM), without a hit: at the top dose activity change, negative = inhibition, hits mostly inhibitors | actives 3% (n = 360,000); also: potency is read from the fitted curve at half-maximal effect; nearly all actives have a fitted effect of over 60% in size
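First, TGR (20 nM dispensed) and NADPH were mixed with compound. Second, a 15 min room-temperature incubation followed. Third, further NADPH and then DTNB were added to start the reaction. Finally, TNB absorbance was monitored kinetically.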
TbPYK inhibitor: blocks Trypanosoma brucei pyruvate kinase | Q57TT1 | TbPYK enzyme, Kinase-Glo Plus ATP luminescence, 45 min | Potency, µM (titrated, usually from 76.8 µM), for inactives: at the highest dose activity, negative = inhibition, actives largely listed as inhibitors | actives 0.12% (n = 410,000) | AID 624173; also: potency is read from the fitted curve at half-maximal effect; nearly all actives have a fitted effect of over 50% in size
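Screened from lowest to highest concentration, compounds were pinned into TbPYK/substrate mixtures, and ADP (130 uM final) was added. Plates sat at room temperature for 45 min prior to Kinase-Glo Plus detection by luminescence.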
FMDV inh: blocks foot and mouth disease virus; FMDV antiviral cell-based qHTS; Potency, µM (series often up to 57.9 µM), for the others: at the top dose activity change, negative = inhibition, actives largely listed as inhibitors; actives 1.2% (n = 410,000); calls by dose curve; tested in HEK293T cells; also: read-out not given here; potency is read from the fitted curve at half-maximal effect; nearly all actives have a fitted effect of over 45% in size
The depositor's hits bear a star; ? = inconclusive; / = not tested or not shown; ! = repeats disagree; [ ] = dose if it differs, or a comment. Unless noted, calls follow the shape of the dose curve; as a rule, active = well fitted curve in the direction sought with a large enough effect; inconclusive = small, poorly fitted or top-dose-only effect, or another doubt; inactive = no such curve, though single readings can be large; an effect the other way counts as inactive or inconclusive. % is scaled to controls: 0 for no effect and ±100 for the full control effect.

SMILES	HCMV antiviral	Giardia FBPA inh	RE007 growth inh	Sm TGR inh	TbPYK inhibitor	FMDV inh
N#Cc1c(SCC(=O)Nc2nccs2)nc2c(c1-c1ccco1)CCCC2	?	-13%	5%	45µM*	-10%	3%
CCN(CC)CC(O)c1cccn1-c1ccc(CNC(=O)NC(C)C)cc1 (stereo not given)	-66*	-1%	0%	-3%	-1%	-3%
Cc1ccc(C(=O)NCc2ccc(F)cc2)cc1NC(=O)c1nsc2ccccc12	-14	/	/	1%	0%	0%
O=C(Nc1ccc2c(c1)CCCN2C(=O)c1cccs1)c1cccc(C(F)(F)F)c1	-70*	/	/	1%	2%	?
O=C(COc1ccc(Cl)cc1Cl)Nc1ccc(C(=O)OC2CCCCC2)cc1	-1	/	/	-9%	-1%	-9%
Cc1ccc([N+](=O)[O-])c(C(=O)Nc2cccnc2Cl)c1	-15	-1%	-2%	-2%	-9%	-1%
C=CCn1c(=O)c2c(nc(-c3ccccc3)n2C)n(C)c1=O	/	/	/	/	/	-5%
COc1ccccc1C(=O)c1cn(CC(=O)Nc2ccccc2F)c2nc(C)ccc2c1=O	-2	/	/	8%	3%	-5%
COc1ccc(C(=O)c2c(C(F)(F)F)oc3c2C(=O)c2ccccc2C3=O)cc1	/	?	?	-16%	-4%	?
CCCOc1ccc(N)cc1N	0	0.4µM*	-19%	1.8µM*	-30%	0%
CN1CCN(c2ccc(NC(=O)c3cc4ccccc4o3)cc2)CC1	97	-1%	-2%	-15%	0%	47%
COc1ccc(C(=O)N/N=C/c2sc(=O)n(Cc3cccc(C(=O)O)c3)c2Cl)cc1	0	-1%	20%	22µM*	-5%	-15%
COc1ccc(C(C)=O)cc1CN1C(=O)C(C)ON=C1c1ccccn1 (stereo not given)	42	/	1%[18.4 µM]	/	-1%	-6%
CCc1c(-c2cccc(OC)c2)ncn1Cc1cccc(-c2ccccc2)c1	?	/	-23%	/	/	32µM*
Cc1ccc(NC(=O)c2cc(S(=O)(=O)N3CCCCC3)cs2)cc1	-81*	-2%	10%	2%	-6%	/
O=C(NCCO)c1ccc(Oc2ccc(C(F)(F)F)cc2[N+](=O)[O-])cc1	-20	1%	0%	2%	-4%	-11%
O=[N+]([O-])/C=C/c1c(OCc2ccccc2)ccc2ccccc12	/	-2%	/	?	/	/
Cc1cccc(NC(=O)N2CCN(Cc3ccc4c(c3)OCO4)CC2)c1C	-75*	1%	1%	0%	13%	-21%
Cc1nc2ccccc2c2oc(C(=O)NCCCN3CCCC3=O)cc12	-14	-1%	4%	-3%	0%	-22%
Cc1nn(C)c2c1c(C(F)(F)F)cc(=O)n2C(C)C(=O)NCc1ccccc1 (stereo not given)	-3	/	/	1%	1%	-27%
CCOc1ccccc1NC(=S)NC(=O)C1CC1	-64*	/	13%	?	-13%	-16%
COc1ccccc1N1CCN(C(=O)C(CCSC)NS(=O)(=O)c2ccc3c(c2)oc(=O)n3C)CC1 (stereo not given)	0	/	/	-7%	-11%[15.4 µM]	-8%
Cn1c(=O)c2c(SCC(=O)NCc3ccco3)nc(-c3ccccc3)nc2n(C)c1=O	6	/	/	0%	6%	-11%
Cc1ccc(Cn2ncc3c(N4CCOCC4)ncnc32)cc1	-9	-1%	-24%[3.69 µM]	6%	/	?
COc1ccc(/C=C2\C(=O)NC(=S)N(C)C2=O)cc1C	-15	?	24%	7.1µM*	?	-10%
SMILES	HCMV antiviral	Giardia FBPA inh	RE007 growth inh	Sm TGR inh	TbPYK inhibitor	FMDV inh
NC(=O)c1c(NC(=O)Cn2cnc([N+](=O)[O-])n2)sc2c1CCCC2	-26	-12%	-6%	-19%	-8%	-11%
CCCn1cc(S(=O)(=O)c2cc(C)ccc2C)c(=O)c2cc(F)c(N3CCCCCC3)cc21	8	/	/	-3%	-4%	26%
O=C(Nc1cccc(S(=O)(=O)N2CCCC2)c1)c1ccc2c(c1)OCO2	18	-1%	-2%	-9%	4%	-7%
COc1cc(CN2CCN(c3cc(C)ccc3C)CC2)ccc1O	-73*	-13%	-12%	-16%	-1%	-29%
CNC(=O)[C@H](C)[C@H]1C[C@]1(C)[C@H](NC(=O)OCc1ccccc1)c1ccccc1	/	2%	/	/	/	/
CCCCC#CC1C=CC(Oc2ccc(C(=O)OC)cc2)C(COC(=O)OCC)O1 (stereo not given)	/	0%[12.9 µM]	/	/	/	/
Cc1nn(-c2cc(C(F)(F)F)ccc2Cl)c2nc(C(Cl)(Cl)Cl)[nH]c(=O)c12	-26	20%	16%	20µM*	2%	?
CC(=O)Oc1ccc(C23c4ccccc4C2(OC(C)=O)c2cc(OC(C)=O)ccc23)cc1 (stereo not given)	-70*	/	5%	/	4%	?
O=C(CCS(=O)(=O)c1nc(-c2ccc3c(c2)OCO3)cc(C(F)(F)F)n1)Nc1ccccc1F	2	/	/	?	-5%	?
Cc1ccc(-c2nc3c(C)cc(Br)cn3c2Cc2ccccc2C(F)(F)F)cc1	-8	/	/	/	/	/
Cc1ccc(N(C)S(=O)(=O)c2cccc(C(=O)OCC(=O)N(C)Cc3ccccc3)c2)cc1	45	/	-12%	/	-6%	28µM*
O=C(O)CC1SC(=Nc2cccc(O)c2)NC1=O (stereo not given)	-14	-6%	-5%	-2%	4%	6%
CC(C)(C)CC(=O)NC1CC(=O)N(c2ccc3c(c2)OCCO3)C1 (stereo not given)	4	/	/	-2%	0%	-18%
Cc1ccccc1CNC(=O)Cc1csc2ccccc12	77	/	/	5%	0%	8%
C[C@H]1Cn2cnc(C(=O)N(C)Cc3ccccc3)c2C(=O)N1	-8	/	/	/	/	/
COc1cc(OC)cc(-c2cc3nc(C)c(CCC(=O)Nc4ccccc4OC)c(C)n3n2)c1	-62*	/	/	1%	-11%	?
COc1cc(C(C(=O)NC2CCCC2)N(CCO)C(=O)Cn2nnc(-c3ccc(C)o3)n2)ccc1O (stereo not given)	-24	4%	5%	45µM*	-2%	-5%
COCCn1c(C)cc(/C=C(\C#N)C(=O)OCC(=O)Nc2ccc(S(N)(=O)=O)cc2)c1C	-1	/	-6%	40µM*	-4%	-13%
C=CC(=O)NCCCc1cc(C(C)(C)C)c(O)c(C(C)(C)C)c1	-96*	-4%	9%	-30%	-3%	0%

Screening results from PubChem.
